Test results taken from ChEMBL document CHEMBL4513216, “Probing the Open Global Health Chemical Diversity Library for Multistage-Active Starting Points for Next-Generation Antimalarials” (ACS Infect Dis, 2020).
Out of some 69,000 compounds screened, about 8,600 (12%) showed an effect of 50% or more. This is one part of a sample in which strong results are shown more often than they occur.

system: Plasmodium berghei; experiment: Screen against P. berghei liver stage (PbLuc), transformed with Luciferase, at 10uM; format: functional, HepG2; conditions: tested at 10 uM

Compound | INHIBITION
CCCc1nnc(N2CCN(c3ccccc3Cl)CC2)o1 | -15.3%
CC(O)CCN(C)C(=O)Nc1cc(F)cc(Br)c1 (stereo not drawn) | 42.6%
Cc1cnn(CCNCC(O)COc2c(C)ccc(C)c2C)c1 (stereo not drawn) | 52.7%
CN1CCn2c(-c3cccc(F)c3)cnc2C12CCN(CC1CC1)CC2 | 8.85%
O=C(c1sccc1Cl)N1CCC(Cn2cc(CO)nn2)CC1 | 10.7%
CNC(=O)c1ccc(Cn2ccnc2S(C)(=O)=O)cc1 | 20.5%
Cc1nc(CN2CCN(CCOc3ccc(C(C)C)c(C)c3)CC2)no1 | 25.1%
Cc1ncoc1C(=O)N1CC[C@@H](O)[C@@H](O)[C@H](N2CCC(F)(F)CC2)C1 | 20.4%
CN(C)c1ccc(C(=O)N2CCN(Cc3cscn3)CC2)cn1 | -0.219%
O=C(NCCc1nncn1C1CC1)C1SCCc2ccccc21 (stereo not drawn) | -4.13%
CCS(=O)(=O)N1C[C@@H]2C[C@H](C(=O)N(C)C)[C@H](C1)O2 | 22.2%
CC(NC(=O)CCn1c(=O)oc2ccccc21)c1ccccn1 (stereo not drawn) | 8.65%
COCCN1CCn2cc(CNC(=O)C3CCC3)nc2C1 | -10.3%
CC(Nc1nc2c(cnn2C)c(=O)[nH]1)c1ccccn1 (stereo not drawn) | 30.9%
CN(C)c1ncc2c(n1)N(C)CCN(CC1CC1)C2=O | 21.9%
CC(C)N1[C@H](Cn2cncn2)C[C@@H]2CN(c3ncccn3)CC[C@@H]21 | 20.1%
Cc1ccc(-c2nnc(C3CCCN3S(=O)(=O)c3cnn(C)c3C)o2)s1 (stereo not drawn) | 19.02%
CCCNC(=O)NC(=O)CN1C=Nc2ccccc2S1(=O)=O | -3.7%
O=C(c1n[nH]cc1Br)N1CCOCC1 | 33.3%
CC(C)CC(=O)N[C@H](C)c1c(-c2ccc(Cl)cc2)noc1C(=O)O | 7.5%
Cn1cc(CN2C[C@@H]3COC[C@]3(COc3ccc(C#N)cn3)C2)cn1 | -43.2%
Cc1ccccc1C1(CNC(=O)CCN2C(=O)CCC2=O)CC1 | 50.3%
COc1ccnc(N2CCN(Cc3ncc(-c4ccccc4)o3)CC2)n1 | 56%
Cc1noc(CS(=O)(=O)C/C=C/c2ccccc2)n1 | 60.2%
CN1CCC(NC(=O)[C@H]2CC[C@@H]3[C@@H](CCN3c3ncccn3)O2)CC1 | 18.5%
CNc1ncc(C(=O)N2CCC(CCc3ccccc3)CC2)cn1 | -25.2%
CC(C)(C)c1n[nH]c(C2CN(C(=O)c3cc(C4CC4)on3)CCO2)n1 (stereo not drawn) | 35.5%

Compound | INHIBITION
CC(=O)N1CCCN(C(=O)NC(C)c2csc3ccccc23)CC1 (stereo not drawn) | 21.8%
Cc1nnc(SCCC(=O)N(C)Cc2ccc(F)cc2Cl)[nH]1 | 51.1%
Cc1cc(Br)cnc1N(C)CC1CCOC1 (stereo not drawn) | 23.6%
CN(C)[C@@H]1CCN(C(=O)c2ccccn2)[C@H]1Cc1cnn(C)c1 | 20.6%
CC(CCc1ccccc1)NC(=O)CNCCCN(C)C (stereo not drawn) | 52.5%
CCOc1ncccc1C(=O)N(C)C1CCN(c2ccccn2)CC1 | 15.6%
O=C1COc2ccc(Cl)cc2CN1CC1CC1 | -8.66%
O=C(CSc1ccccc1)N1C[C@@H]2CC[C@H]1CN(Cc1ccncc1)C2 | 10.4%
Cn1c(CCCNC(=O)Nc2cn[nH]c2)nc2ccccc21 | -7.66%
CCc1nc(CN(C)CC(=O)N(C)C2CC2)cs1 | 42.6%
O=C(NCc1cccnc1)C1CN(c2cnc3ccccc3n2)CCN1 (stereo not drawn) | 37.8%
O=C(C1CCC1)N1C[C@@H](c2ccsc2)[C@@H]2CN(C3CCCCC3)CC[C@@H]21 | 32.3%
Cc1ccc(CN(C(=O)NCC2CCS(=O)(=O)C2)C2CC2)o1 (stereo not drawn) | -39.2%
Cc1nc(CN2CCC3(CCCN(Cc4ccoc4)C3)C2=O)cs1 (stereo not drawn) | -5.31%
COc1cccc(C(C(=O)O)N2CCSCC2)c1F (stereo not drawn) | 17%
Fc1ccc(C2CCCN2Cc2nc(Cc3ccccc3F)no2)cc1 (stereo not drawn) | 25.8%
NC(=O)CCn1cc(CNCCCc2ccccc2O)c2ccccc21 | 88.5%
COc1ccc(-n2ncc3c2NC(=O)CSC3C(C)C)cc1 (stereo not drawn) | 5.51%
COc1ccsc1C(=O)N1CCCC(n2nc(C)cc2C)C1 (stereo not drawn) | -5.25%
c1cc(N2CCCC2c2cnccn2)ncn1 (stereo not drawn) | -3.31%
CC(=O)c1c(C)nn(S(=O)(=O)c2ccccc2)c1C | 49.3%
Cn1c(CN2CCCC2)nnc1C1CCCN(C(=O)C2CCOCC2)C1 (stereo not drawn) | 70.1%
CN(C)C(=O)[C@H]1C[C@@H]2CCN(C3CCOCC3)C[C@@H]2O1 | -0.371%
CN1CCN(CCCNC(=O)c2nc3ccccc3c(=O)[nH]2)CC1 | 24.2%
O=C(C1CC1)N1CCCN(c2ncnc3c2CCNCC3)CC1 | -20.6%
CCc1nc(CCNS(=O)(=O)c2cccc(C(=O)N(C)CC)c2)cs1 | 55.4%
